Our source for the outcome and AC50 values is PubChem BioAssay (EPA / NIEHS).

Records with an inconclusive call do not appear. The source made the active and inactive calls. The calls were made as follows, unless noted: active = hit-call score of the fitted dose curve at least 0.9, where 1 is the maximum; inactive = score below 0.9.

The target of test [1] is Glucocorticoid receptor (Homo sapiens) (UniProt P04150). Description: ATG_GR_TRANS: Attagene TRANS-FACTORIAL HepG2 Assay for human Glucocorticoid Receptor (GR) (AID 2282978; active = hit-call score of the fitted dose curve at least 0.9, where 1 is the maximum;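 also: activators score as hits since higher reporter transcript over DMSO is fitted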). To be noted: HepG2 Attagene TRANS GR reporter, mRNA transcription. In a few lines: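 Fluorescent capillary-electrophoresis quantitation of reporter mRNA is the readout, taken 24 h after dosing human HepG2 cells carrying transiently transfected GAL4-UAS reporter units activated by chimeric NR-GAL4 fusions; activity scored as induction over DMSO.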

Test [2] deals with Bile acid receptor (Homo sapiens) (UniProt Q96RI1). The test is described as follows: ATG_FXR_TRANS: Attagene TRANS-FACTORIAL HepG2 Assay for Farnesoid X Receptor (FXR) (AID 2282979; active = hit-call score of the fitted dose curve at least 0.9, where 1 is the maximum;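 also: hits raise reporter mRNA above DMSO so AC50 marks FXR activation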). To be noted: HepG2 Attagene TRANS FXR-GAL4 reporter transcription. In a few lines:
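Chimeric FXR-GAL4 activity in transiently transfected human HepG2 liver cells is scored as induction of reporter mRNA after 24 h of dosing. Detection uses RT-PCR with fluorescent labelling and capillary electrophoresis, with DMSO serving as baseline.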

Test [3] concerns the target Oxysterols receptor LXR-alpha (Homo sapiens) (UniProt Q13133). Description: ATG_LXRa_TRANS: Attagene TRANS-FACTORIAL HepG2 Assay for human Liver X Receptor alpha (LXRa) (AID 2282980; active = hit-call score of the fitted dose curve at least 0.9, where 1 is the maximum). The following applies: HepG2 Attagene TRANS reporter, LXRa transactivation. In a few lines: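 Transient HepG2 transfectants, 24 h dosing, RT-PCR/CE mRNA reporter quantitation; gain-of-signal vs DMSO.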

In test [4] the target is Hepatocyte nuclear factor 4-alpha (Homo sapiens) (UniProt P41235). The test is described as follows: ATG_HNF4a_TRANS: Attagene TRANS-FACTORIAL HepG2 Assay for human Hepatocyte Nuclear Factor 4 alpha (HNF4a) (AID 2282982; active = hit-call score of the fitted dose curve at least 0.9, where 1 is the maximum). To be noted: HepG2 HNF4a transactivation reporter, mRNA readout. An outline of the steps:
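HepG2 cells transiently transfected with multiplexed GAL4-UAS reporter units responsive to chimeric NR-GAL4 proteins; compound exposure 24 h. Reporter mRNA quantified by RT-PCR, 6-FAM labelling, HpaI digestion and capillary electrophoresis; gain of signal versus DMSO baseline.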

Test [5] in a line: ATG_M_06_TRANS: Attagene TRANS-FACTORIAL HepG2 Assay for M06 Transcription Factor (Internal Marker) (AID 2282983; active = hit-call score of the fitted dose curve at least 0.9, where 1 is the maximum). To be noted: HepG2 Attagene TRANS M06 internal marker reporter. In a few lines: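 Measured by capillary electrophoresis of fluorescently labelled RT-PCR products, this endpoint reflects reporter mRNA in HepG2 cells harbouring exogenous NR-GAL4 reporter constructs after 24 h exposure, with DMSO as baseline.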

The target in test [6] is Transcriptional activator Myb (Homo sapiens) (UniProt P10242). The test is described as follows: ATG_Myb_CIS: Attagene CIS-FACTORIAL HepG2 Assay for human Myeloblastosis (Myb) Proto-Oncogene Transcription Factor (AID 2282986). The following applies: HepG2 Attagene CIS-FACTORIAL Myb reporter transcription; actives raise or lower the signal. An outline of the steps:
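Reporter transcript levels, quantified by fluorescent RT-PCR and capillary electrophoresis, serve as the read-out. Transfected HepG2 cells carrying cis-promoter reporter units are dosed for 24 hours, and curves are fitted bidirectionally against DMSO controls.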

Test [7] deals with Nuclear respiratory factor 1 (Homo sapiens) (UniProt Q16656). Description: ATG_NRF1_CIS: Attagene CIS-FACTORIAL HepG2 Assay for human Nuclear Respiratory Factor 1 (NRF1) Orphan Gene (AID 2282987). To be noted: HepG2 NRF1 cis-element reporter, Attagene multiplex; actives raise or lower the signal. An outline of the steps:
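Multiplexed cis-reporter assay, HepG2 cells, 24 h treatment. Total RNA → oligo(dT) RT → PCR with reporter-specific primers → 6-FAM primer extension → HpaI cut → CE. Bidirectional fit vs DMSO.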

Test [8] can be described thus: ATG_NFI_CIS: Attagene CIS-FACTORIAL HepG2 Assay for human Nuclear Factor I (NFI) (AID 2282989). The following applies: HepG2 cis-regulatory reporter, NFI response element transcription; actives raise or lower the signal. An outline of the steps:
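Transfected HepG2 liver cells, exposed 24 h, supplied total RNA for oligo(dT) reverse transcription and reporter-specific PCR. Labelled, HpaI-cut fragments were sized by capillary electrophoresis; DMSO set the baseline for bidirectional fitting.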

The target in test [9] is Myc proto-oncogene protein (Homo sapiens) (UniProt P01106). Description: ATG_Myc_CIS: Attagene CIS-FACTORIAL HepG2 Assay for human Myelocytomatosis (Myc) Proto-Oncogene Transcription Factor (AID 2282990). The following applies: HepG2, Attagene cis-reporter transcription factor activity; actives raise or lower the signal. An outline of the steps:
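Multiplexed cis-reporter transcription in HepG2 cells after 24 h chemical treatment. Reporter mRNA measured by RT-PCR and capillary electrophoresis fluorescence; activity fitted bidirectionally against DMSO control.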

Test [10] in a line: ATG_NF_kB_CIS: Attagene CIS-FACTORIAL HepG2 Assay for human Nuclear Factor Kappa B (NF-kB) (AID 2282991). To be noted: HepG2 Attagene cis-factorial NF-kB reporter mRNA; actives raise or lower the signal. In a few lines:
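Transient MRTU transfection of human HepG2 liver cells → 24 h chemical exposure → total RNA, oligo(dT) RT → PCR, 6-FAM primer extension, HpaI digest 2 h 37 C → CE fragment analysis. Bidirectional fitting, DMSO negative control.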

The nature of test [11]: ATG_NRF2_ARE_CIS: Attagene CIS-FACTORIAL HepG2 Assay for human Nuclear Factor Erythroid 2 Related Factor 2 (NFR2) response to Antioxidant Response Elements (ARE) (AID 2282992). The following applies: HepG2 Attagene ARE/NRF2 reporter, transcription factor activity; actives raise or lower the signal. An outline of the steps: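 Cis-factorial assay: transfected HepG2 reporter library, 24 h dosing, mRNA readout via RT-PCR/CE; DMSO-referenced bidirectional analysis.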

A short description of test [12]: ATG_Oct_MLP_CIS: Attagene CIS-FACTORIAL HepG2 Assay for human Octamer-Binding Transcription Factor (Oct) (AID 2282993). To be noted: HepG2 Attagene cis-factorial Oct reporter, mRNA; actives raise or lower the signal. In a few lines: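 Using HepG2 cells bearing transfected cis-reporter constructs, mRNA induction was read after 24 h by fluorescent RT-PCR and capillary electrophoresis, with DMSO defining baseline for gain- or loss-of-signal fits.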

For test [13], the target named is Cellular tumor antigen p53 (Homo sapiens) (UniProt P04637). Description: ATG_p53_CIS: Attagene CIS-FACTORIAL HepG2 Assay for human p53 Transcription Factor (AID 2282994). To be noted: HepG2 p53 cis-element reporter, Attagene mRNA; actives raise or lower the signal. In a few lines:
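Using HepG2 hepatoma cells carrying cis-acting multiplexed reporters, mRNA induction is detected after a 24 h exposure. Gain- and loss-of-signal responses are fitted relative to DMSO-treated cells.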

Test [14] concerns the target Oxysterols receptor LXR-beta (Homo sapiens) (UniProt P55055). The test is described as follows: ATG_LXRb_TRANS: Attagene TRANS-FACTORIAL HepG2 Assay for human Liver X Receptor beta (LXRb) (AID 2282981; active = hit-call score of the fitted dose curve at least 0.9, where 1 is the maximum). The following applies: HepG2 Attagene TRANS GAL4-LXRb reporter, mRNA. An outline of the steps:
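HepG2 cells transiently transfected with multiple reporter transcription units carrying chimeric NR-Gal4 proteins acting on GAL4-UAS reporters; compound exposure 24 h. Reporter mRNA quantified by RT-PCR, 6-FAM labelling, HpaI digestion and capillary electrophoresis; gain of signal versus DMSO.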

Test [15] deals with Nuclear receptor subfamily 4 group A member 2 (Homo sapiens) (UniProt P43354). The test is described as follows: ATG_NURR1_TRANS: Attagene TRANS-FACTORIAL HepG2 Assay for human Nuclear Receptor Related Protein 1 (NURR1) (AID 2282985; active = hit-call score of the fitted dose curve at least 0.9, where 1 is the maximum). To be noted: HepG2 Attagene TRANS reporter, mRNA readout. An outline of the steps:
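HepG2 cells transiently transfected with GAL4-UAS reporter units and chimeric NR-Gal4 constructs; chemical exposure 24 h. Reporter mRNA quantified by RT-PCR, fluorescent labelling and capillary electrophoresis; gain of signal fitted relative to DMSO baseline.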

The nature of test [16]: BSK_3C_TissueFactor: BioMAP Diversity Plus: 3C Assay for Tissue Factor Biomarker Activity (AID 2282997). To be noted: BioMAP 3C HUVEC, tissue factor biomarker readout; actives raise or lower the signal. In a few lines: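 Values derive from bidirectional curve fitting against DMSO of Tissue Factor ELISA signals, taken 24 h after dosing primary human umbilical vein endothelial cells.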

A short description of test [17]: BSK_3C_uPAR: BioMAP Diversity Plus: 3C Assay for Urokinase-type plasminogen activator receptor (uPAR) Biomarker Activity (AID 2282998). To be noted: BioMAP 3C HUVEC, uPAR biomarker ELISA; actives raise or lower the signal. An outline of the steps:
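In this endothelial cell-based assay, human umbilical vein primary cells were treated with chemicals and harvested at 24 h. uPAR was quantified using ELISA, with gains or losses fitted relative to DMSO controls.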

Test [18] can be described thus: BSK_3C_VCAM1: BioMAP Diversity Plus: 3C Assay for Vascular cell adhesion molecule 1 (VCAM1) Biomarker Activity (AID 2282999). To be noted: BioMAP 3C HUVEC, VCAM1 ELISA, cytokine-stimulated; actives raise or lower the signal. In a few lines: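 Human umbilical vein endothelial cells were dosed with compound for 24 h, after which cell-surface VCAM-1 was quantified by ELISA. Bidirectional curve fitting used DMSO as negative control and activity baseline.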

The nature of test [19]: BSK_4H_Eotaxin3: BioMAP Diversity Plus: 4H Assay for Eotaxin 3 Biomarker Activity (AID 2283000). To be noted: primary human endothelial cells (HUVEC); actives raise or lower the signal. In a few lines:
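Endothelial primary cells (human umbilical vein) exposed to compound for 24 h. ELISA detection of Eotaxin-3.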

A short description of test [20]: ATG_M_32_TRANS: Attagene TRANS-FACTORIAL HepG2 Assay for M32 Transcription Factor (Internal Marker) (AID 2282984; active = hit-call score of the fitted dose curve at least 0.9, where 1 is the maximum). The following applies: HepG2 Attagene TRANS M32 internal marker reporter. An outline of the steps: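 HepG2 cells transiently transfected with multiple GAL4-UAS reporter transcription units, dosed for 24 hours; reporter mRNA quantified by RT-PCR, 6-FAM primer extension, HpaI digestion and capillary electrophoresis. Gain-of-signal fitted versus DMSO baseline; internal background-control marker.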

Sequence of Myc proto-oncogene protein (Homo sapiens) (P01106 whole entry, looked up): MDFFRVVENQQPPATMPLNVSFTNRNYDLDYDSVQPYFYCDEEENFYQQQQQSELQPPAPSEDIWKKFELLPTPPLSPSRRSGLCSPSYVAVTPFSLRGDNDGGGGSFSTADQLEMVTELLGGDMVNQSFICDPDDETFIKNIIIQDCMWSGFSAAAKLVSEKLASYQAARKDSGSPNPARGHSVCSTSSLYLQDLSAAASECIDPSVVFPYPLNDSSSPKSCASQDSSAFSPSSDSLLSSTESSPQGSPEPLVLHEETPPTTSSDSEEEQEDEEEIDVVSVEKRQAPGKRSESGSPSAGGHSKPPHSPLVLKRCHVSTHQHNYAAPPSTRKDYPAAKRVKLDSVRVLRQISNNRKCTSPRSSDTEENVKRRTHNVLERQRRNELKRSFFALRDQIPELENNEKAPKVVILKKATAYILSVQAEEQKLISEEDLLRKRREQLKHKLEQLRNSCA
Sequence of Bile acid receptor (Homo sapiens) (Q96RI1 whole entry, looked up, the tested form may be a part): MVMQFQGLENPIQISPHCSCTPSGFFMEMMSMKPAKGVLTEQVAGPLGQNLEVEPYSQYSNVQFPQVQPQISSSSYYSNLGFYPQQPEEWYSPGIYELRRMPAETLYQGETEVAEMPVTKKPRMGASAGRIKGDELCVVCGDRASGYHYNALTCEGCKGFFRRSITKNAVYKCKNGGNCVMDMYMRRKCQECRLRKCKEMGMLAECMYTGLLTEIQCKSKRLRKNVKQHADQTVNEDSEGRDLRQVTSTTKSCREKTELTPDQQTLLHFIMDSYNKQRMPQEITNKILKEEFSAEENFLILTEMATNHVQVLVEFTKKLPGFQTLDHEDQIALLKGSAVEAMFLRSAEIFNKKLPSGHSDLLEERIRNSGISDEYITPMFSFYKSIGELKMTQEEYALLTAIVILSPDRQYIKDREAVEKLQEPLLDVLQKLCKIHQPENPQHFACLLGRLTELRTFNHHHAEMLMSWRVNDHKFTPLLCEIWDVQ
Sequence of Nuclear receptor subfamily 4 group A member 2 (Homo sapiens) (P43354 whole entry, looked up, the tested form may be a part): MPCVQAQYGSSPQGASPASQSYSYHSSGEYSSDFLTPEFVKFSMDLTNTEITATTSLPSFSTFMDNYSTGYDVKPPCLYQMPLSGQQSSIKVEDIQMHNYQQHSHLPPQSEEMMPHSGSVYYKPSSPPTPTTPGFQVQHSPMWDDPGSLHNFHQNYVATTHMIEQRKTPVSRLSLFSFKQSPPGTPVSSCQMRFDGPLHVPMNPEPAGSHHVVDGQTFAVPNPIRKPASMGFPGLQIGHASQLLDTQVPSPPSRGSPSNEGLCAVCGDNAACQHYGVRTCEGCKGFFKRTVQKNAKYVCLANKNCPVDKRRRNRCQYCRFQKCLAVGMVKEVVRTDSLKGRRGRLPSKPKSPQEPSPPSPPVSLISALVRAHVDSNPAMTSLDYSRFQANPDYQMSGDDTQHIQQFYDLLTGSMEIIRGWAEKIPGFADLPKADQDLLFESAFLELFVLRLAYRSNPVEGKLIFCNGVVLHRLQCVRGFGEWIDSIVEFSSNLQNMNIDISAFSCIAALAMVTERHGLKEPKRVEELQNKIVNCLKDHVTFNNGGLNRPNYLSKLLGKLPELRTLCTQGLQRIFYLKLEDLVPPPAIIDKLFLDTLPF
Sequence of Nuclear respiratory factor 1 (Homo sapiens) (Q16656 whole entry, looked up): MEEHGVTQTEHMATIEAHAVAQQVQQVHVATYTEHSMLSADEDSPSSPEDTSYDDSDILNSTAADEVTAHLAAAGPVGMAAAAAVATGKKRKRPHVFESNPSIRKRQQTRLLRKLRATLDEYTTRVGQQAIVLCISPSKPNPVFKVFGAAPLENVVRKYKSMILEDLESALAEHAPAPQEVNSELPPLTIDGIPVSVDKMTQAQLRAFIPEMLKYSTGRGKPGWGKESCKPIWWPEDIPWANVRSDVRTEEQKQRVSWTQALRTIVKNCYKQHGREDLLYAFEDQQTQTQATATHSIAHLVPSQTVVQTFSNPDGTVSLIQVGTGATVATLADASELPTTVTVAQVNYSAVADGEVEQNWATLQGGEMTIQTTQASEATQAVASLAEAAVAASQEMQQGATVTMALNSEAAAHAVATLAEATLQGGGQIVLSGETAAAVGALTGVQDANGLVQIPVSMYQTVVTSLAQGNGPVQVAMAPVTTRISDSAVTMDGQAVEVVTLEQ
Sequence of Cellular tumor antigen p53 (Homo sapiens) (P04637 whole entry, looked up): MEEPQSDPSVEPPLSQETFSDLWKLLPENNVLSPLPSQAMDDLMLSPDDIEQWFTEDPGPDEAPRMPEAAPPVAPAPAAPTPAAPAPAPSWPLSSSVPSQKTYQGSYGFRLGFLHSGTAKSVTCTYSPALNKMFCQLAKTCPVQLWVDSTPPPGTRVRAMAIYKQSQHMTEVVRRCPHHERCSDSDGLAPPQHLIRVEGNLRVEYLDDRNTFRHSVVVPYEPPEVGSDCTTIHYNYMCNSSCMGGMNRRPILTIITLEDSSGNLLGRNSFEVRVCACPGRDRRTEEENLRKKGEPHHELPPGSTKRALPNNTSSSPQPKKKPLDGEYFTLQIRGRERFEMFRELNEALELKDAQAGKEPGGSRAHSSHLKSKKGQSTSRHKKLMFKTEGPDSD
Sequence of Glucocorticoid receptor (Homo sapiens) (P04150 whole entry, looked up, the tested form may be a part): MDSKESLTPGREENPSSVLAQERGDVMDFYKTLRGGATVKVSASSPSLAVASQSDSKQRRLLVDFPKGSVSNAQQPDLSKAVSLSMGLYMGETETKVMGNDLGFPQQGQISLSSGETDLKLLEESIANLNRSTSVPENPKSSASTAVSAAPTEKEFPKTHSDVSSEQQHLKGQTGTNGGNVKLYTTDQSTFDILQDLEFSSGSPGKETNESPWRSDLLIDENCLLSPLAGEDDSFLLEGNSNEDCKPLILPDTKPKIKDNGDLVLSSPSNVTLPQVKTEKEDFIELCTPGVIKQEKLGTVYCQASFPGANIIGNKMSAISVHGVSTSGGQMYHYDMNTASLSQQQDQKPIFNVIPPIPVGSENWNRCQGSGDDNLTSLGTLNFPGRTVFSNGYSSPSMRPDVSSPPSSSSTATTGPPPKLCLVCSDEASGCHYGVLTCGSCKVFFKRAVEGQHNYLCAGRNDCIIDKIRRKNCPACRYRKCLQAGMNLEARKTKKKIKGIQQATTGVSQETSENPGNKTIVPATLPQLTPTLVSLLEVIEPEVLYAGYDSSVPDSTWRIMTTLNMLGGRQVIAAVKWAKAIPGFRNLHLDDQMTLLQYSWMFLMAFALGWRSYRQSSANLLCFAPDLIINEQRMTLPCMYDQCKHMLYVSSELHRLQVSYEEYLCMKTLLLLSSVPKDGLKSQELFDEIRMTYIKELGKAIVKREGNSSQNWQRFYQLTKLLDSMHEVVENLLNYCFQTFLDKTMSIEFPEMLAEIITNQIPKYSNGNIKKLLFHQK
Sequence of Oxysterols receptor LXR-alpha (Homo sapiens) (Q13133 whole entry, looked up): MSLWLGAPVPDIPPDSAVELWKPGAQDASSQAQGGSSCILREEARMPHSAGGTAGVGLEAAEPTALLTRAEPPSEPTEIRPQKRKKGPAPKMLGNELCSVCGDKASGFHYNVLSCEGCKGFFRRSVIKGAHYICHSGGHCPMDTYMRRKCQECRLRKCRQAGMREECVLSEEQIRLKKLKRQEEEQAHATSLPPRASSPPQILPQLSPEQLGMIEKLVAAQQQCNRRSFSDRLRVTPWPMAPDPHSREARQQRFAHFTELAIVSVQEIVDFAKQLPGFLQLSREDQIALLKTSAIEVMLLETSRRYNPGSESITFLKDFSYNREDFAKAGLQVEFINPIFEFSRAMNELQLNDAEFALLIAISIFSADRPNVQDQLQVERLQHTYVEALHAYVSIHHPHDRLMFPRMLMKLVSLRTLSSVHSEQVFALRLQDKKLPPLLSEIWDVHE
Sequence of Transcriptional activator Myb (Homo sapiens) (P10242 whole entry, looked up): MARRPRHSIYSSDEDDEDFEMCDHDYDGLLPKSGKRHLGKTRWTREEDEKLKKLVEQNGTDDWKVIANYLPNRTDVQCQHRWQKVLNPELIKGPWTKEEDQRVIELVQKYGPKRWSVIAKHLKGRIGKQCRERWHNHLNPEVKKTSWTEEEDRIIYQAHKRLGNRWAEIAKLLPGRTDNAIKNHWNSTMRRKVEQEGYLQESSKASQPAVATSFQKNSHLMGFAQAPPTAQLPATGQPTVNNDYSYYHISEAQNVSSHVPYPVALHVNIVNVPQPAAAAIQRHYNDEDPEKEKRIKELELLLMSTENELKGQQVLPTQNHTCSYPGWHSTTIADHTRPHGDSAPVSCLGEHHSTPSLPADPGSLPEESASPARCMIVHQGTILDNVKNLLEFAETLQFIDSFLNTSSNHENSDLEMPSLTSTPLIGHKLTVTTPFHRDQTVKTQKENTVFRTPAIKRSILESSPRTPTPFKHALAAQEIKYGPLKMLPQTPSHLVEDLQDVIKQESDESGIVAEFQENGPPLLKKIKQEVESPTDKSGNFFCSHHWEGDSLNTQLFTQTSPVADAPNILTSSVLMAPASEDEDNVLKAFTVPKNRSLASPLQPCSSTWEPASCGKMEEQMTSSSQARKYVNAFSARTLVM
Sequence of Hepatocyte nuclear factor 4-alpha (Homo sapiens) (P41235 whole entry, looked up, the tested form may be a part): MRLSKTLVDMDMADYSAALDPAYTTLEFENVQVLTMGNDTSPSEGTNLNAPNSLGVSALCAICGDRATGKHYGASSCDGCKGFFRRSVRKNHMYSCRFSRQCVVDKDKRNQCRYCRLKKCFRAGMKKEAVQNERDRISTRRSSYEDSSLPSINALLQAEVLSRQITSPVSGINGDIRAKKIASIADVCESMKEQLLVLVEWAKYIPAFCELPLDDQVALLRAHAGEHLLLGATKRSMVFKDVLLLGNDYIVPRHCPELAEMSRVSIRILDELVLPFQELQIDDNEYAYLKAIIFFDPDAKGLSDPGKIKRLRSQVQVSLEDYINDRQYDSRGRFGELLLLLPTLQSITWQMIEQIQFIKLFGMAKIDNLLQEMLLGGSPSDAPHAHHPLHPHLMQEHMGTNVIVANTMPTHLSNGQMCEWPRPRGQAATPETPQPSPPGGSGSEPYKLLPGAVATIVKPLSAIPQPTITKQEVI

For the compound `CC(C)(C#N)c1cc(Cn2cncn2)cc(C(C)(C)C#N)c1`, the outcome in test [1], in test [2], in [3], in test [4], in [5] and in test [6] was inactive. Also, the call in test [7], in test [8], in test [9], in test [10], in test [11] and in test [12] was inactive. Further, the compound was called inactive in test [13].

Consider `CCCC(=O)c1cc(O)c(O)cc1O`, for which the outcome in test [1], in [2], in test [3], in test [14], in test [5] and in test [6] was inactive. Besides, the compound was called inactive in [7], in [9], in test [10], in [12] and in [13].

`CC(C)=CCCC(C)CC=O` (centres undefined): the compound was classed as inactive in test [1], in test [2], in test [3], in [4], in test [5] and in test [15]. Moreover, the compound was called inactive in test [6], in test [7], in test [8], in test [9], in [11] and in [12]. Also, the outcome in test [13] was inactive.

For the compound `BrC1CCC(Br)C(Br)CCC(Br)C(Br)CCC1Br` (centres undefined), the outcome in test [1], in [2], in [3], in test [5], in test [15] and in [6] was inactive. Moreover, the compound was classed as inactive in test [9], in test [10], in [13] and in [16]. In addition, the AC50 is 110 µM (active) in [7]; 46 µM (active) in [8]; 23.1 µM (active) in [11]; 58.6 µM (active) in [12]; 3.22 µM (active) in [17]; 4.6 µM (active) in test [18]. Moreover, the AC50 in test [19] was 3.25 µM (active).

As for `C=C(C)C(=O)O`, the compound was classed as inactive in test [1], in test [3], in test [14], in test [20], in test [15] and in test [6]. The result in [7], in test [9], in test [11] and in test [12] was inactive.
